These results are taken from PubChem BioAssay (NCATS).

Values without a mark were called inactive. Results filed as inconclusive are left out. Activity calls are given as the source filed them. Unless noted, calls follow the shape of the dose curve; as a rule, active = well fitted curve in the direction sought with a large enough effect; inconclusive = small, poorly fitted or top-dose-only effect, or another doubt; inactive = no such curve, though single readings can be large; an effect the other way counts as inactive or inconclusive.

Experiment [1] can be described thus: P-glycoprotein substrates identified in KB-3-1 adenocarcinoma cell line, qHTS therapeutic library screen (AID 1346986). Also: nearly all actives have a fitted effect of over 60% in size.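 Also: potency is read from the fitted curve at half-maximal effect; potency is for cytotoxicity meaning loss of cell viability.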 In short, it runs like this:
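In 1536-well format, 500 cells/well received pinned compound titrations and were incubated 72 h, 5% CO2. Viability was read by CellTiter-Glo; cytotoxic if AC50 < 10 uM and efficacy >50%.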

A short description of experiment [2]: P-glycoprotein substrates identified in KB-8-5-11 adenocarcinoma cell line, qHTS therapeutic library screen (AID 1346987). Also: nearly all actives have a fitted effect of over 65% in size. Also: potency is read from the fitted curve at half-maximal effect. In short, it runs like this: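 Luminescence from CellTiter-Glo, read 5 min after addition, quantified survival of KB-8-5-11 (P-gp-overexpressing) cells exposed to compounds for 72 h. AC50 was derived from concentration-response curves.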
For orientation: Quantitative high-throughput screening tests each substance at several concentrations.

Experiment [3] can be described thus: Natriuretic polypeptide receptor (hNpr1) antagonism - Pilot counterscreen GloSensor control cell line (AID 1347045; calls by dose curve; also: series mostly up to about 38 µM; % is scaled to controls: 0 for no effect and ±100 for the full control effect). Put shortly: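 Cells were first seeded and incubated overnight at 37C, then loaded with 2% GloSensor substrate for 2 h. Compounds were added for 30 min at room temperature, followed by a baseline read, 50 uM SNP and a final read after 20 min.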

The target in experiment [4] is Atrial natriuretic peptide receptor 2 (Homo sapiens) (UniProt P20594). The experiment is described as follows: Natriuretic polypeptide receptor (hNpr2) antagonism - Pilot subtype selectivity assay (AID 1347050; calls by dose curve; also: % is scaled to controls: 0 for no effect and ±100 for the full control effect). In short, it runs like this: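 Luminescence from a genetically encoded cGMP luciferase biosensor in hNpr2-expressing HEK293 cells is read before and 20 min after adding 1 nM hNppC. Test compounds, in interplate 1:5 titrations, are added 30-50 min ahead of the agonist.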

The target of experiment [5] is Parathyroid hormone/parathyroid hormone-related peptide receptor (Homo sapiens) (UniProt Q03431). The experiment is described as follows: qHTS for PTHR1 Agonists: Optimization Screen against the NCGC LOPAC library (AID 1347079).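 Also: GloSensor cAMP luminescence in HEK-293 GP2 cells expressing human PTHR1 with IBMX; 0% is about no effect.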 Put shortly: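 HEK-293 GP2 cells, PTHR1 + GloSensor cAMP; 3000 cells/well, o/n. Luciferin + IBMX 0.5mM each (stock), 1 hr 37C. Cpd titration, 1 hr 37C. Lum after 15 min RT. Ctrl M-PTH(1-15) top 10uM.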

Experiment [6] concerns the target Atrial natriuretic peptide receptor 1 (Homo sapiens) (UniProt P16066). The experiment can be described thus: Natriuretic polypeptide receptor (hNpr1) antagonism - Pilot screen (AID 1347049; calls by dose curve;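 also: agonist-evoked cGMP luminescence read 20 min after hNppA addition; series mostly up to about 58 µM; % is scaled to controls: 0 for no effect and ±100 for the full control effect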). Put shortly:
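cGMP-sensor HEK293/hNpr1 cells, 1500/well, plated overnight at 37C. 2% GloSensor reagent, 2 h RT. Compound (23 nL pin transfer) 30 min RT, baseline luminescence pre-read. 0.1 nM hNppA, 20 min RT, post-read.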

A short description of experiment [7]: qHTS for Inhibitors of the Functional Ribonucleoprotein Complex (vRNP) of Lassa (LASV) Arenavirus: LASV Primary Screen - GLuc reporter signal (AID 1347082; calls by dose curve; tested in HEK293 reporter line; also: series mostly up to about 57 µM; % is scaled to controls: 0 for no effect and ±100 for the full control effect; nearly all actives have a fitted effect of over 60% in size).
Experiment [8] in a line: qHTS for Inhibitors of the Functional Ribonucleoprotein Complex (vRNP) of Lassa (LASV) Arenavirus: Viability assay - alamar blue signal for LASV Primary Screen (AID 1347083; calls by dose curve; tested in HEK293 reporter line; also: series mostly up to about 57 µM; % is scaled to controls: 0 for no effect and ±100 for the full control effect; nearly all actives have a fitted effect of over 80% in size).
Experiment [9] is described as follows: qHTS for Inhibitors of the Functional Ribonucleoprotein Complex (vRNP) of Lymphocytic Choriomeningitis Arenaviruses (LCMV): Viability assay - alamar blue signal for LCMV Primary Screen (AID 1347085; calls by dose curve; tested in HEK293 reporter line; also: series mostly up to about 57 µM; % is scaled to controls: 0 for no effect and ±100 for the full control effect; nearly all actives have a fitted effect of over 80% in size).
Experiment [10] has as its target Nucleoprotein (Lymphocytic choriomeningitis virus (strain Armstrong)) (UniProt P09992). The experiment is described as follows: qHTS for Inhibitors of the Functional Ribonucleoprotein Complex (vRNP) of Lymphocytic Choriomeningitis Arenaviruses (LCMV): LCMV Primary Screen - GLuc reporter signal (AID 1347086; calls by dose curve; also: series mostly up to about 57 µM; % is scaled to controls: 0 for no effect and ±100 for the full control effect; nearly all actives have a fitted effect of over 70% in size).
A short description of experiment [11]: NS1 protein of Zika virus - qHTS assay to identify small molecule inhibitors in human HEK 293 cells (AID 1347053).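 Also: series mostly up to about 46 µM; plate controls were infected untreated cells for no effect and uninfected cells for full effect; nearly all actives have a fitted effect of over 55% in size.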 In short, it runs like this:
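Readout was TR-FRET using paired anti-NS1 antibodies after 24 h infection of HEK 293 cells with ZIKV MR766 (MOI = 0.5). Compound preceded virus by 1 h; reduced signal reflects lower NS1 expression.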

Experiment [12] has as its target T1, Tyrosine-protein phosphatase non-receptor type substrate 1 (Homo sapiens) + Leukocyte surface antigen CD47 (Homo sapiens) (UniProt P78324+Q08722). The experiment is described as follows: CD47-SIRPalpha protein protein interaction - LANCE assay qHTS validation (AID 1347057; active = well fitted curve in the direction sought with a large enough effect in the signal ratio, with a control signal flat, not every such curve was filed as active; the % refers to the signal ratio; also: series mostly up to about 38 µM; 0% is about no effect). In short, it runs like this:
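Inhibition of soluble CD47/SIRPalpha ectodomain association by titrated compounds, measured as 665/615 nm time-resolved FRET ratio after sequential 30 min room-temperature incubations.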

The target of experiment [13] is T1, Tyrosine-protein phosphatase non-receptor type substrate 1 (Homo sapiens) + Leukocyte surface antigen CD47 (Homo sapiens). The experiment can be described thus: CD47-SIRPalpha protein protein interaction - HTRF assay qHTS validation (AID 1347058; active = well fitted curve in the direction sought with a large enough effect in the signal ratio, not every such curve was filed as active; the % refers to the signal ratio; also: series mostly up to about 38 µM; 0% is about no effect). In short, it runs like this: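 Soluble extracellular domains (6His-CD47, Avi-tag-biotinylated SIRPalpha) in PBS pH 7.4 with 0.05% IGEPAL CA-630. Compounds were preincubated 30 min at RT with CD47 and anti-His-Eu, then SIRPalpha and SAV-XL665 were added. TR-FRET 665/615 ratio.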
(In general: Time-resolved FRET reads energy transfer from a long-lived donor to a nearby acceptor.)

The target is the same in experiment [14]. The experiment is described as follows: CD47-SIRPalpha protein protein interaction - Alpha assay qHTS validation (AID 1347059).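 Also: bead proximity luminescence from CD47 binding SIRPalpha after compound preincubation with SIRPalpha; % is scaled to controls: 0 for no effect and ±100 for the full control effect.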 Put shortly: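 SIRPalpha-biotin 25 nM + cpd, 30 min RT, dark; add CD47-His 12.5 nM, 30 min; add Ni-NTA/SAV beads 10 ug/mL, 30 min; AlphaScreen. Buffer PBS pH 7.4 + 0.05% IGEPAL CA-630. Non-biotinylated SIRPalpha as control inhibitor.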

Sequence of Nucleoprotein (Lymphocytic choriomeningitis virus (strain Armstrong)) (P09992 whole entry, looked up): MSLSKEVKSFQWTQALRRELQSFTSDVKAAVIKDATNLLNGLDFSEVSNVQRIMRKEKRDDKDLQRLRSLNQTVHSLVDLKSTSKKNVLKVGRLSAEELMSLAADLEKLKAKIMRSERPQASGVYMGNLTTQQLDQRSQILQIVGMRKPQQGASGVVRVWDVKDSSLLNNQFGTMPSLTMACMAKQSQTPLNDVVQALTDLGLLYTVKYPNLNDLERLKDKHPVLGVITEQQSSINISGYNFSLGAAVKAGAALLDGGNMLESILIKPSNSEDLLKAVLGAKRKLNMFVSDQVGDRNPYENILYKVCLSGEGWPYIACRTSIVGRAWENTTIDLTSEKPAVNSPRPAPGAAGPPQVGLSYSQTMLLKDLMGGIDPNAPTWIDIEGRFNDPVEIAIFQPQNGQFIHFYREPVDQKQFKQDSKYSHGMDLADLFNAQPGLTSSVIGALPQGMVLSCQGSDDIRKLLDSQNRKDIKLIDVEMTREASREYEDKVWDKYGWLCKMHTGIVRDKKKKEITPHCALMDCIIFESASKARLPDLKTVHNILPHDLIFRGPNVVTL
T1 sequence (P78324 whole entry, looked up, the tested form may be a part): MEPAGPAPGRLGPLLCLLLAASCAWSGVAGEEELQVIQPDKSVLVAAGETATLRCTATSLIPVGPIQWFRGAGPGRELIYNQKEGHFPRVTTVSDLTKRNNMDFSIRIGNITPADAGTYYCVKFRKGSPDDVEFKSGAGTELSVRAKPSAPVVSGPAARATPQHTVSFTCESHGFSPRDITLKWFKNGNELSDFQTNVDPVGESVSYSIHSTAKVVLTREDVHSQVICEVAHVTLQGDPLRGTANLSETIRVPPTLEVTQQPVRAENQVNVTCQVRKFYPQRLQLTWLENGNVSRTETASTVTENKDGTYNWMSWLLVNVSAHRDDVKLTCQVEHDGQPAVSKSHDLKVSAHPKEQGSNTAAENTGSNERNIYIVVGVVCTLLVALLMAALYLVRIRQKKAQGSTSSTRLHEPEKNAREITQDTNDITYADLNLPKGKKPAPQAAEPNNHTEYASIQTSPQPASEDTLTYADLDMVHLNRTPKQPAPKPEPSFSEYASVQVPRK
T1 sequence (Q08722 whole entry, looked up, the tested form may be a part): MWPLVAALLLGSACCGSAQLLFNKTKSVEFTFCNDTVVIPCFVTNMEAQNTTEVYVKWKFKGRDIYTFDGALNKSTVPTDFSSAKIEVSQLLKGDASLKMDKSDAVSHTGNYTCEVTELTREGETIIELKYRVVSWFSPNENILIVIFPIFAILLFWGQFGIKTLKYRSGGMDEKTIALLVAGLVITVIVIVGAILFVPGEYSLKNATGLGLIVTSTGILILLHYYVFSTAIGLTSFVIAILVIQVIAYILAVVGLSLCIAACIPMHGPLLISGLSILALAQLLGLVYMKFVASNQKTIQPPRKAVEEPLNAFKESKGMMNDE
Sequence of Parathyroid hormone/parathyroid hormone-related peptide receptor (Homo sapiens) (Q03431 whole entry, looked up): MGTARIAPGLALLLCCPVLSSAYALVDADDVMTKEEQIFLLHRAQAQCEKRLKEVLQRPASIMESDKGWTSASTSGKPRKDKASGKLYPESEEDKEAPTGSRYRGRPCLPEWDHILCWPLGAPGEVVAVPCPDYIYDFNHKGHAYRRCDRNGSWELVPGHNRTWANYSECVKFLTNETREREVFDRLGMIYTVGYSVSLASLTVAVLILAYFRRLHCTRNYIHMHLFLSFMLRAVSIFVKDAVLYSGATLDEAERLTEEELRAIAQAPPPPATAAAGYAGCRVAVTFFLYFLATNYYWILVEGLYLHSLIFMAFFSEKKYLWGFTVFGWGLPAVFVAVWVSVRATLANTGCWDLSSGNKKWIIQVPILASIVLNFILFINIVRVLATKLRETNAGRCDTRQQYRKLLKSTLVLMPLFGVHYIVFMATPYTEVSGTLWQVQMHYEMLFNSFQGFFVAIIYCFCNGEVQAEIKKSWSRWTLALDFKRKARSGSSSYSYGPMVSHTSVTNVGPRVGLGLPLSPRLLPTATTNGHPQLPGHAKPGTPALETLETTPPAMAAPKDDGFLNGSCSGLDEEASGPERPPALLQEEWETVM
Sequence of Atrial natriuretic peptide receptor 2 (Homo sapiens) (P20594 whole entry, looked up): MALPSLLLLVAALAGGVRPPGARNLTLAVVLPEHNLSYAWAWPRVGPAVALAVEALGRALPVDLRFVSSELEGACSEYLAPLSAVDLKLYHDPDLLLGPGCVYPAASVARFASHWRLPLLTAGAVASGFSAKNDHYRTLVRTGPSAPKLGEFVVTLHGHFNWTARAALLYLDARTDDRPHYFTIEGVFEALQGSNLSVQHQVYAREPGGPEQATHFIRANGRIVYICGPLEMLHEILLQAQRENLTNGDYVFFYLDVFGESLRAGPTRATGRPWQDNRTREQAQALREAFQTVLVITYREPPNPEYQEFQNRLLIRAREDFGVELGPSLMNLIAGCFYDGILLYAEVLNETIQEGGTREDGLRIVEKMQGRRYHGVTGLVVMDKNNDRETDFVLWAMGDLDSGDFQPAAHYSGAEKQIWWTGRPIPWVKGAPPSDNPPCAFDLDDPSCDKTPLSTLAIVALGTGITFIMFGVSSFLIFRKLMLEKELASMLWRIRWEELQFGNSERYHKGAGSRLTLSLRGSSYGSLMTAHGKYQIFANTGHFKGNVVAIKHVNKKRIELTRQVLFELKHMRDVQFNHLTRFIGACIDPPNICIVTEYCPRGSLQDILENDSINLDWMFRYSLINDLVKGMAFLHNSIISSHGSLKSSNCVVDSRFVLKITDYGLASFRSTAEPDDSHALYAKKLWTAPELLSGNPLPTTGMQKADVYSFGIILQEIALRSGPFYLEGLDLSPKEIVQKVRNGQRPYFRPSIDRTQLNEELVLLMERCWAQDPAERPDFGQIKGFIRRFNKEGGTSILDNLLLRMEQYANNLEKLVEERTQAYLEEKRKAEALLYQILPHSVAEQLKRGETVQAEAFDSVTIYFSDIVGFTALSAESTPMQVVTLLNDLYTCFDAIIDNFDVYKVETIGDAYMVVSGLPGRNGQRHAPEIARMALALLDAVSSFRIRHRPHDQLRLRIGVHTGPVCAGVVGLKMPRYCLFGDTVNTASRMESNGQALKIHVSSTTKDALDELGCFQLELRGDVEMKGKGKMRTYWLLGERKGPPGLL
Sequence of Atrial natriuretic peptide receptor 1 (Homo sapiens) (P16066 whole entry, looked up): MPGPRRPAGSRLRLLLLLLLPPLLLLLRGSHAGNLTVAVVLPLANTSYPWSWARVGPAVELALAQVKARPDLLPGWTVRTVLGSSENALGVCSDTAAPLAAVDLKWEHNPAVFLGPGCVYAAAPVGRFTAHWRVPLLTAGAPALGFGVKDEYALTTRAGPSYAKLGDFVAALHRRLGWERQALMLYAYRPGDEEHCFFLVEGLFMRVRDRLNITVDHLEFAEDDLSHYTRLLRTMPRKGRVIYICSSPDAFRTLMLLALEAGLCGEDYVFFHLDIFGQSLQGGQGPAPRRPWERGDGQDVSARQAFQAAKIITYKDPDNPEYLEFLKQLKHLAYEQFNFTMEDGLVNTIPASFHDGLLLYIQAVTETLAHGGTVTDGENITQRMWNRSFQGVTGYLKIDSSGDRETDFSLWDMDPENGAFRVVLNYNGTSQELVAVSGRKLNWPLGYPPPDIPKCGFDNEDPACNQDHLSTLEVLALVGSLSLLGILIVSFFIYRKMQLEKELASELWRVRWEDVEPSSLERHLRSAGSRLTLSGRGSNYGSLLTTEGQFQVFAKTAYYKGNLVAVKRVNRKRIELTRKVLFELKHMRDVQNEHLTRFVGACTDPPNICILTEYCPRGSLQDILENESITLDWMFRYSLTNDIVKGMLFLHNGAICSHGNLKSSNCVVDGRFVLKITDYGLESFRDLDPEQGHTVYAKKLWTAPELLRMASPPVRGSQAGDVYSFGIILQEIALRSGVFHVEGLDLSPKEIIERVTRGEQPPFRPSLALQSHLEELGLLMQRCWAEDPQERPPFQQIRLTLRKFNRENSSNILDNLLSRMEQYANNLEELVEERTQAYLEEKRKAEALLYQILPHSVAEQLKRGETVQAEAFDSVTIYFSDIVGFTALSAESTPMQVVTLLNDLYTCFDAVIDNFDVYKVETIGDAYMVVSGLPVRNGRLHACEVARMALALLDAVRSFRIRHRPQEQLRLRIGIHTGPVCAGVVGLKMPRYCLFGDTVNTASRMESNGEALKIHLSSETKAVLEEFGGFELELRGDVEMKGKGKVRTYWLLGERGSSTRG

With `COc1ccc2c(c1)/C(=C/c1cnc[nH]1)C(=O)N2`, the Potency in [1] was 7.31 µM (active); in [2], 5.17 µM (active). The Potency result in experiment [3], in [4] and in experiment [5] was “inactive” in each case.

With `CCN1C[C@]2(COC(=O)c3ccccc3N3C(=O)C[C@H](C)C3=O)CC[C@H](OC)[C@@]34[C@@H]5C[C@H]6[C@H](OC)[C@@H]5[C@](O)(C[C@@H]6OC)[C@](O)([C@@H](OC)[C@H]23)[C@@H]14`, the Potency result in [1] and in experiment [2] was “inactive” throughout.

Regarding `C/C(O)=C(\C#N)C(=O)Nc1cc(Br)ccc1Br`, the Potency entry in experiment [1], in experiment [2], in experiment [3], in [6], in [4] and in experiment [5] was “inactive” each time. The Potency entry in [7], in [8], in [9] and in experiment [10] was “inactive” throughout.

As to `CCCN1CCO[C@H]2c3cc(O)ccc3OC[C@@H]21`, the Potency result in experiment [1] and in experiment [2] was “inactive” throughout.

For the compound `CC1C/C=C/C(O)C(O)CC/C=C/c2cc(O)cc(O)c2C(=O)O1` (configuration not stated), the Potency result in experiment [2] is “inactive”.

For the compound `CN1[C@@H]2CC[C@H]1CC(OC(=O)C1C=Nc3ccccc31)C2` (some centres not stated), the Potency result in [2] was “inactive”.

With `C=C[C@H]1[C@H](O[C@@H]2O[C@H](CO)[C@@H](O)[C@H](O)[C@H]2O)OC=C2C(=O)OCC[C@H]21`, the Potency entry in experiment [1] and in [2] was “inactive” in each case.

As for `CC(CCc1ccc(O)cc1)O[C@@H]1O[C@H](CO[C@H]2OC[C@](O)(CO)[C@H]2O)[C@@H](O)[C@H](O)[C@H]1O` (some centres not stated), in [2], the Potency entry is “inactive”.

`C/C=C(\C)C(=O)OC1CC2C(CC=C3CC(OC4CC(OC)C(OC5CC(OC)C(OC6OC(C)C(OC7OC(CO)C(O)C(O)C7O)C(OC)C6O)C(C)O5)C(C)O4)CCC32C)C2(O)CCC(C(C)=O)C12C` (configuration not stated): the outcome in [1] is “inactive [at 9.29 µM]”. Also, the activity change, negative = cytotoxicity in experiment [2] is 9.6% [at 9.29 µM].

On to `C[C@@]1(C(=O)O)CC[C@]2(C)CC[C@]3(C)C4=CC(=O)c5cc(O)c(O)cc5[C@]4(C)CC[C@@]3(C)[C@@H]2C1`, for which the Potency entry in [1] and in experiment [2] was “inactive” each time.

In the case of `CCc1c(C(=O)C(N)=O)c2c(OCC(=O)OC)cccc2n1Cc1ccccc1`, the Potency entry in experiment [1] and in experiment [2] was “inactive” throughout.

On to `Cc1cn(C[C@H](N)C(=O)O)c(=O)n(Cc2cc(-c3ccccc3)sc2C(=O)O)c1=O`, for which the Potency entry in experiment [1] and in experiment [2] was “inactive” in each case.

For the compound `COCC1OC(=O)c2coc3c2C1(C)C1=C(C3=O)C2CCC(=O)C2(C)CC1O` (configuration not stated), the Potency result in [1] and in experiment [2] was “inactive” each time.

As to `C[C@]12CC[C@@H](O)C[C@H]1CC[C@@H]1[C@@H]2CC[C@]2(C)C(=O)CC[C@@H]12`, the Potency entry in [1] and in experiment [2] was “inactive” in each case.

For `C=C(C)[C@H]1O[C@H]2CC[C@@]3(C)[C@@](O)(CC[C@H]4[C@@H]5OC(C)(C)[C@H]6C[C@@H]7C(=C)Cc8c(Cl)cc9[nH]c(c5c9c8[C@@]76O)[C@@]43C)[C@]23O[C@@H]3[C@H]1O`, the Potency result in experiment [1] and in [2] was “inactive” each time.

Take `O=C(O)c1ccnc2cc(C(OCCN3CCCCC3)c3ccccc3Cl)[nH]c12` (configuration not stated): the Potency entry in experiment [1] and in [2] was “inactive” in each case.

Take `CCc1[nH]c2ccc(OC)cc2c1CCN(C)C`: the Potency entry in [2] is “inactive”.

For `Cc1c(Cl)cccc1S(=O)(=O)Nc1nc(CC(=O)N2CCN(C)CC2)cs1`, the Potency entry in [1] and in [2] was “inactive” each time.

On to `C[C@@H]1C(=O)O[C@H]2[C@H](O)[C@@]34[C@@H]5OC(=O)[C@@]3(O[C@@H]3OC(=O)[C@@H](O)[C@@]34[C@H](C(C)(C)C)[C@H]5O)[C@@]12O`, for which the Potency entry in [1] and in experiment [2] was “inactive” each time.

`C[C@@]12C[C@@H](c3ccoc3)OC(=O)C1CC[C@]1(C)[C@H]2[C@H]2C=C[C@]1(O)C(=O)O2` (some centres not stated): the Potency entry in [2] is “inactive”.

As for `COc1c(C(C)C)cc2c(c1O)[C@@]1(C(=O)O)CCCC(C)(C)C1CC2` (some centres not stated), the Potency result in experiment [1] and in [2] was “inactive” in each case.

On to `CCCCCCn1c(=O)c(C(=O)Nc2ccc(C(=O)OCCC)cc2)c(O)c2ccccc21`, for which the outcome in experiment [1] and in experiment [2] was “inactive [at 9.29 µM]” throughout.

For `N#C[C@@H](O[C@@H]1O[C@H](CO[C@@H]2O[C@H](CO)[C@@H](O)[C@H](O)[C@H]2O)[C@@H](O)[C@H](O)[C@H]1O)c1ccccc1`, the Potency entry in experiment [2] was “inactive”.

For `CC(N)Cc1c[nH]c2ccccc12` (configuration not stated), the Potency entry in experiment [1] and in experiment [2] was “inactive” each time.

Regarding `COC1=CC(=O)O[C@@H](/C=C/c2ccccc2)C1`, the Potency result in experiment [1] and in experiment [2] was “inactive” in each case.

As for `C=C(CO)C(=O)O[C@H]1C/C(C)=C/CC/C(CO)=C/[C@H]2OC(=O)C(=C)[C@H]12`, the Potency entry in experiment [1] and in experiment [2] was “inactive” throughout.

Take `COC(=O)C12C(=O)C(C)(O)C(=O)C1(C)C(C)=CC1C34CCC(OC3=O)C(C)(CO)C4CCC12C` (configuration not stated): the Potency entry in experiment [1] and in experiment [2] was “inactive” throughout.

Consider `CCC(C)(C#N)O[C@@H]1O[C@H](CO)[C@@H](O)[C@H](O)[C@H]1O` (some centres not stated), for which the Potency entry in [1] and in [2] was “inactive” in each case.

As to `CC(C)(C)c1cc(C(C)(C)C)c2c(c1)C(O)(C(F)(F)F)C(=O)O2` (configuration not stated), the Potency entry in experiment [1] and in [2] was “inactive” throughout.

In the case of `C1=C2CCCN[C@H]2[C@@H]2C[C@H]1[C@H]1CCCCN1C2`, the Potency entry in [1] and in experiment [2] was “inactive” throughout.

Regarding `CC1=C2C[C@H]3[C@@H](CC=C4C[C@@H](O)CC[C@@]43C)[C@@H]2CC[C@]12O[C@@H]1C[C@H](C)CN[C@H]1[C@H]2C`, the Potency result in [2], in [7], in experiment [8], in [9] and in [10] was “inactive” in each case.

For the compound `CC(C)(O)[C@@H]1C2OC(=O)[C@@H]1[C@]1(O)C[C@H]3O[C@]34C(=O)O[C@H]2[C@]14C` (tested in a mixture with another compound), the Potency result in experiment [3], in [6], in experiment [4], in experiment [12], in [14] and in experiment [5] was “inactive” in each case. For the same compound, the Potency result in [7], in experiment [8], in [9] and in experiment [10] was “inactive” each time. In addition, the outcome in experiment [11] and in experiment [13] was inactive.

With `CN1C(=O)c2ccccc2NC(=O)[C@]12O[C@@H]2c1ccccc1`, the Potency result in experiment [2] is “inactive”.

On to `CN[C@H]1[C@H](O)[C@H](O[C@@H]2[C@@H](O)[C@H](O[C@H]3O[C@H]([C@H](C)O)[C@@H](O)[C@H](O)[C@H]3N)[C@@H](N)C[C@H]2N)OC[C@@]1(C)O`, for which the Potency result in experiment [2] was “inactive”.

`COC(=O)N1CCN(C(=O)Cc2ccc(Cl)c(Cl)c2)[C@@H](CN2CCCC2)C1`: the Potency entry in [2] is “inactive”.

Take `CCN1C[C@@]2(COC)C3[C@@H](OC)C4[C@@H]1C3([C@@H]1C[C@]3(O)[C@H](OC(=O)c5ccccc5)[C@@H]1[C@]4(OC(C)=O)[C@@H](O)[C@@H]3OC)[C@H](OC)C[C@H]2O`: the Potency result in [3], in [6], in experiment [4], in [12], in experiment [14] and in [5] was “inactive” each time. Besides, the Potency result in experiment [7], in [8], in [9] and in experiment [10] was “inactive” throughout. In addition, the compound was classed as inactive in experiment [11] and in experiment [13].
